Measured values: PubChem BioAssay AID2073 (Sanford-Burnham Center for Chemical Genomics, 2009)
About 570 (0.2%) of roughly 290,000 compounds were called active. Another 1% or so got no clear call; they are omitted. No stated cut-off is given here; in the data, active means inhibition mostly above about 51% (no sharp cut-off); inconclusive means no clear call, values can overlap the other calls; inactive means mostly below about 53%. The list comes from a sample in which actives are over-represented; it also holds similar structures and randomly drawn compounds.

Target: Voltage-dependent N-type calcium channel subunit alpha-1B (Homo sapiens) (UniProt Q00975)
Assay: inhibitors of Mint1-CaV2.2 protein interaction, biochemical, HTRF (AID 2073)
Conditions: at 20 µM, stronger effect = higher value

Voltage-dependent N-type calcium channel subunit alpha-1B (Homo sapiens), sequence (Q00975 whole entry, looked up): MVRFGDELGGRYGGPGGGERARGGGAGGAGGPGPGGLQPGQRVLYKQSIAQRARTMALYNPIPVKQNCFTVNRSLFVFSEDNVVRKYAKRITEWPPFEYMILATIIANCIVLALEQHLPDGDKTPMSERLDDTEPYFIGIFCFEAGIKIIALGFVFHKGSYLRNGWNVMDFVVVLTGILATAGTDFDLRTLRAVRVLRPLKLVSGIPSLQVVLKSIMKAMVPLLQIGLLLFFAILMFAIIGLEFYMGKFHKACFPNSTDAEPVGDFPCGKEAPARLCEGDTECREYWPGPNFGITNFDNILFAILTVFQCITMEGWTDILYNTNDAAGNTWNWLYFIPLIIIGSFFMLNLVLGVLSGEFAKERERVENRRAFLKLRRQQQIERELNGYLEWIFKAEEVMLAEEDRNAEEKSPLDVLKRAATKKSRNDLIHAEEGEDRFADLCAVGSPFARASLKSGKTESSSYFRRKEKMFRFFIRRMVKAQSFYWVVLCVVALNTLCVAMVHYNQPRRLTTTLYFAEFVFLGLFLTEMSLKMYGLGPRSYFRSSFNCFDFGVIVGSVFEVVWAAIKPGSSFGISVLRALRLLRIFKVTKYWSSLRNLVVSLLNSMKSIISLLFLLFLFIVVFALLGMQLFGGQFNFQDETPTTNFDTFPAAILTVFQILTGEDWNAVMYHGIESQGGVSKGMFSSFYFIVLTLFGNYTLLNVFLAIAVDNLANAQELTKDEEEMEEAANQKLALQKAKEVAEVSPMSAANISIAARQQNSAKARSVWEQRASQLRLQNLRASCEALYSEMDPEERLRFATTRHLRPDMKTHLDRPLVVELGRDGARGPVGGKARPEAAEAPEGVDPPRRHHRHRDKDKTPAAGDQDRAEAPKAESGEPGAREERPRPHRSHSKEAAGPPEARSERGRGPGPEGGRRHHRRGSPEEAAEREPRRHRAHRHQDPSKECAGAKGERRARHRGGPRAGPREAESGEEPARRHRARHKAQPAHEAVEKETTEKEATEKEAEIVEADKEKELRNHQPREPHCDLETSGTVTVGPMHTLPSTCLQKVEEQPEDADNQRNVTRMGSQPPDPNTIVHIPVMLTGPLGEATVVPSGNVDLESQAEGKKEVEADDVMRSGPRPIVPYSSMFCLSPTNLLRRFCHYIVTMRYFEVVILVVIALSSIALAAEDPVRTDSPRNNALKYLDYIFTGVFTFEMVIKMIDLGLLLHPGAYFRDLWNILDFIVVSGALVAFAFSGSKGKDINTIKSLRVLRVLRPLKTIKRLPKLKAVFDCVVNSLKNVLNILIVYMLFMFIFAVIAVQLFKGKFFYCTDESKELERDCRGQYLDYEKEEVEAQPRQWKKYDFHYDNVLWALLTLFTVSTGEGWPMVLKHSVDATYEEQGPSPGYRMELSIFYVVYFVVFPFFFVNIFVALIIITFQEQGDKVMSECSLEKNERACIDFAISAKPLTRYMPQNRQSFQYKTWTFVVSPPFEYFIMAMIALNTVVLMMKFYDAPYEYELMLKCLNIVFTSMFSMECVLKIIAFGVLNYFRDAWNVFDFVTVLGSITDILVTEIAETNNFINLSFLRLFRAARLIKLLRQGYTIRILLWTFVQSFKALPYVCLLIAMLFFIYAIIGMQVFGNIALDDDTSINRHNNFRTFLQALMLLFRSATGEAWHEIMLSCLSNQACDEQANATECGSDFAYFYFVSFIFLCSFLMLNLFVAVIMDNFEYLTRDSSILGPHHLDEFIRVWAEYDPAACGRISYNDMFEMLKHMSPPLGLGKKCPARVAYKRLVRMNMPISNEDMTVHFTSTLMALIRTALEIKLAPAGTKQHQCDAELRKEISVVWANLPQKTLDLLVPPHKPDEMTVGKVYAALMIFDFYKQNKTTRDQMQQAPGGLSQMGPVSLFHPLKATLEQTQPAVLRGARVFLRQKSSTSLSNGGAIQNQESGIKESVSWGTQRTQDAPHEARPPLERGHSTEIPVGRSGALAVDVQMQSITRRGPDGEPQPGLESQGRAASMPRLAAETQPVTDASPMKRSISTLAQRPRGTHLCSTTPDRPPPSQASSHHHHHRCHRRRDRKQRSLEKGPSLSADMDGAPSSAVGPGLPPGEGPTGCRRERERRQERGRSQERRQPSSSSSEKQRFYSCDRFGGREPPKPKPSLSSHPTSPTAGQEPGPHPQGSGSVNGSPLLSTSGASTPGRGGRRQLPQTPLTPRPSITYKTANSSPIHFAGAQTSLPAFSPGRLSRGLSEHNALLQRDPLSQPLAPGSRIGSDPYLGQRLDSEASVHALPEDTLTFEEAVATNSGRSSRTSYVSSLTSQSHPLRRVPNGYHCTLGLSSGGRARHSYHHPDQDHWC

| SMILES | inhibition | inhibition (measured here: average of repeat tests) [%] |
| --- | --- | --- |
| NC(=O)c1sc(=S)n2c1[nH]c(=O)c1sccc12 | 51.8% (active) |  |
| CC(C)(C)NC(=O)CN(C(=O)C1(C)CC(=O)N=C2C=CC=CN21)C1CCCC1 (stereo not drawn) | 9.2% (inactive) |  |
| O=C(/C(=N/N=C/c1ccc(O)c(O)c1)c1ccccc1)c1ccccc1 | -21.8% (inactive) |  |
| Cc1cc(N2CCC(C(=O)NC3CCCCC3)CC2)nc(-c2ccccc2)n1 | -4% (inactive) |  |
| Cc1ccc(C(=O)NCCc2nnc3ccc(SCC(=O)Nc4c(C)cc(C)cc4C)nn23)cc1 | 8.7% (inactive) |  |
| O=C(Nc1cccc(S(=O)(=O)N2CCCCC2)c1)c1c2c(nc3ccccc13)CCN(Cc1ccccc1)C2 | 40.8% (inactive) |  |
| N=C1C(c2nc3ccccc3s2)=C(O)CN1NC(=O)c1c[nH]c2ccccc12 | 53.4% (active) |  |
| Cc1cc2nc3c(=O)n(Cc4ccccc4)c(=O)[nH]c3nc2cc1N | 55.1% (active) |  |
| O=C(Nn1cnnc1)c1csc2ccccc12 | -11.1% (inactive) |  |
| O=[N+]([O-])c1ccc(Nc2nc(NCCO)nc(N3CCCC3)n2)cc1 | 5.1% (inactive) |  |
| COC(=O)c1cc(O)c(O)c(O)c1 | -68.3% (inactive) |  |
| O=[N+]([O-])c1ccc(O)c(C=Nc2cccc3ccccc23)c1 | -35.1% (inactive) |  |
| Cc1cc(C)c(C#N)c(N2CCN(S(=O)(=O)Cc3ccccc3)CC2)n1 | 1% (inactive) |  |
| CCCCc1ccc(-c2csc(/C(C#N)=C\c3ccco3)n2)cc1 | 57.8% (active) |  |
| Cc1c(Cl)cccc1NS(=O)(=O)c1ccc2c(c1)C1C=CCC1C(c1ccc(C(=O)O)cc1)N2 (stereo not drawn) | 61% (inactive) | 29.1 |
| Nc1c(Cl)ncnc1N/N=C/c1ccncc1 | -9.8% (inactive) |  |
| O=c1c2c3n(c(=O)nc2[nH]n1-c1ccccc1)CCCCC3 | 1.1% (inactive) |  |
| CCOC(=O)N1CCN(c2ccccc2OC)CC1 | -13.4% (inactive) |  |
| N=C1C(c2nc(-c3ccc(Br)cc3)cs2)=C(O)CN1NC(=O)c1ccc([N+](=O)[O-])cc1 | 34.5% (inactive) |  |
| CCOC(=O)c1cnn(-c2cc(C)cc(C)c2)c1N | 3.5% (inactive) |  |
| Cc1cc(C(=O)COc2cccnc2[N+](=O)[O-])c(C)n1Cc1cccs1 | 34% (inactive) |  |
| CCc1cc2c(=O)c(-c3nc4ccccc4[nH]3)coc2c(CN2CCCCC2)c1O | 9.7% (inactive) |  |
| COc1ccc(N2CSC3=C(C#N)C(c4ccc(OC)c(OC)c4)CC(=O)N3C2)c(OC)c1 (stereo not drawn) | 91.4% (active) |  |

| SMILES | inhibition | inhibition (measured here: average of repeat tests) [%] |
| --- | --- | --- |
| O=C(NNc1ccccc1)Nc1ccccc1F | -15.6% (inactive) |  |
| CNC(=O)/C(C#N)=C/c1ccc(-c2ccc(OC)cc2[N+](=O)[O-])o1 | 11.4% (inactive) |  |
| Nc1ccc2nc(-c3cccc(-c4nc5ccc(N)cc5[nH]4)c3)[nH]c2c1 | 46.7% (inactive) |  |
| O=C(O)c1ccc(Cl)c2c1C1C=CCC1C(c1ccccn1)N2 (stereo not drawn) | 23.7% (inactive) |  |
| O=C(NN1C(=O)C2C3C=CC(C3)C2C1=O)c1ccncc1 (stereo not drawn) | 5.7% (inactive) |  |
| CCCCCCc1ccc(N2C[C@H](CCCCC)[C@@H](CC(=O)NCc3ccc(OC)cc3)C2=O)cc1 | 10.1% (inactive) |  |
| CCC(C)(C)n1nnnc1C(c1cc2ccc(OC)cc2[nH]c1=O)N1CCc2ccccc2C1 (stereo not drawn) | 56.9% (active) |  |
| COc1cccc(CNC(=O)CSc2nnc3c(n2)[nH]c2ccc(OC)cc23)c1 | 5.3% (inactive) |  |
| CC1=C(C(=O)O)N2C(=O)C(NC(=O)c3ccn(C)n3)C2SC1 (stereo not drawn) | -8.1% (inactive) |  |
| COc1cccc(-c2nnc(Nc3nc4c(F)cccc4s3)o2)c1 | 43.9% (inactive) |  |
| CCOC(=O)N1CCN(C(=O)CSCc2ccccc2C)CC1 | -5.4% (inactive) |  |
| CCn1ccnc1CN(C)C(=O)c1ccc(OC2CCN(CCc3ccccc3)CC2)cc1 | 6.5% (inactive) |  |
| O=C(Nc1ccc(NC(=O)c2sc3ccccc3c2Cl)cc1Cl)c1ccco1 | 31.4% (inactive) |  |
| Cn1c(N)c(C(=O)COC(=O)c2cc(-c3ccco3)nc3ccccc23)c(=O)n(Cc2ccccc2)c1=O | 58.1% (active) |  |
| O=C1C2C3C=CC(C3)C2C(=O)N1c1ccc(-c2nc3ccccc3o2)cc1 (stereo not drawn) | 15.5% (inactive) |  |
| NC1=NC(=Nc2ccc(Br)cc2)c2ccccc21 | -1.5% (inactive) |  |
| Cc1ccc(S(=O)(=O)N(C)CC(=O)OCC(=O)N2CCCC2=O)cc1 | -12.9% (inactive) |  |
| Cc1c(NC(=O)CN2CCN(c3ccc([N+](=O)[O-])cc3)CC2)c(=O)n(-c2ccccc2)n1C | 1.5% (inactive) |  |
| Nc1nnnn1/N=C/c1ccccc1OCc1ccc(Cl)cc1 | 0.5% (inactive) |  |
| O=c1cc2oc3cc(O)c(O)cc3c(-c3ccccc3[N+](=O)[O-])c-2cc1O | 15.9% (inactive) |  |
| CCCc1cc(=O)[nH]c(SCC(=O)N2CCC(C)CC2)n1 | 12% (inactive) |  |
| O=S(=O)(Nc1cc(Sc2cccc3cccnc23)c(O)c2ccccc12)c1ccccc1 | 69.2% (active) |  |
| Cc1nc2ncccn2c1-c1csc(Nc2ccc(O)cc2)n1 | 25% (inactive) |  |

| SMILES | inhibition | inhibition (measured here: average of repeat tests) [%] |
| --- | --- | --- |
| N#Cc1c(N)n(Cc2ccccc2)c(=O)c2cc([N+](=O)[O-])ccc12 | 2% (inactive) |  |
| CCn1c(C)c(CS(=O)(=O)c2ccccc2)[nH]c1=O | 73.9% (active) |  |
| Cc1cc(C)cc(NC(=S)NCc2cccnc2)c1 | -3.3% (inactive) |  |
| CCC(=O)N1CC2(C)CN(C(=O)CC)CC(C)(C1)C2 | -2.6% (inactive) |  |
| O=C(COc1ccc(Cl)cc1Cl)c1ccc[nH]1 | 21.1% (inactive) |  |
| COc1ccc(CCNCC(=O)Nc2c(C)cc(C)cc2C)cc1OC | -6.8% (inactive) |  |
| O=C1CCC/C(=N/NC(=O)c2sc3ccccc3c2Cl)C1 | 8.3% (inactive) |  |
| CCOC(=O)c1cc(NC(=O)CCC(=O)O)ccc1N1CCCCC1 | 19.3% (inactive) |  |
| Nc1c(C(=O)N/N=C/c2ccccc2Cl)oc2nc(-c3ccccc3)cc(-c3ccco3)c12 | 45.6% (inactive) |  |
| O=[N+]([O-])c1cccc(CSc2nnc3ccccn23)c1 | 13.5% (inactive) |  |
| CCOC(=O)c1cnn(-c2nc(-c3ccccc3)nc3c2COC(C)(C)C3)c1N | -0.5% (inactive) |  |
| COc1ccc(CCc2nnc(CCC(=O)NCc3ccc4ncccc4c3)o2)cc1 | -2.5% (inactive) |  |
| N#Cc1c(N)sc(=S)c2c1CCN(Cc1ccccc1)C2 | 52.4% (active) |  |
| CCc1ccccc1NS(=O)(=O)c1cccc2nsnc12 | 4.2% (inactive) |  |
| CCN(CC)c1ccc(/C=N/NC(=O)c2c(Cl)c(C)nn2C)cc1 | 10.2% (inactive) |  |
| COc1cc(/C=C2\SC(=Nc3ccccc3)N(CCc3c[nH]c4ccccc34)C2=O)ccc1OC(C)C(=O)O (stereo not drawn) | 6.2% (inactive) |  |
| CC1=CC(=O)c2ccccc2C1=O | -11.2% (inactive) |  |
| COc1cc(CNc2ccc3[nH]c(=O)[nH]c3c2)cc(Br)c1OCC(=O)NC(C)(C)C | -33% (inactive) |  |
| COc1ccc(OC)c(Nc2nc(=O)c3cccnc3s2)c1 | 81.8% (active) |  |
| O=C1CCCC(=NCc2ccco2)C1 | -7.5% (inactive) |  |
| CCC(=O)Nc1ccc(C(=O)CSc2nc3ccc(C)cc3[nH]2)cc1 | 32.1% (inactive) |  |
